In PubChem BioAssay (EPA / NIEHS) one finds outcome and AC50 data, which are given here for six compounds.

Read-out in assay [1]: Thrombomodulin, THBD (gene 7056)
The assay is described as follows: BSK_CASM3C_Thrombomodulin: BioMAP Diversity Plus: CASM3C Assay for Thrombomodulin Biomarker Activity (AID 2283051).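 Also: thrombomodulin protein level measured by ELISA 24 h after dosing.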 The note with it: primary human coronary artery smooth muscle cells; actives raise or lower the signal.

Read-out in assay [2]: Tissue Factor, F3 (gene 2152)
As to the kind of experiment: BSK_CASM3C_TissueFactor: BioMAP Diversity Plus: CASM3C Assay for Tissue Factor Biomarker Activity (AID 2283052).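 Also: cell surface tissue factor protein level read by ELISA.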 The note with it: primary human coronary artery smooth muscle cells; actives raise or lower the signal.

Read-out in assay [3]: Interferon-gamma inducible Protein 10 (IP10), CXCL10 (gene 3627)
The assay is described as follows: BSK_hDFCGF_IP10: BioMAP Diversity Plus: hDFCGF Assay for Interferon-gamma inducible Protein 10 (IP10) Biomarker Activity (AID 2283053). The note with it: primary human foreskin fibroblasts; actives raise or lower the signal. A digest of the protocol: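 ELISA read-out of IP-10 (CXCL10) from primary human skin fibroblasts, 24 h after compound addition. Gain or loss of signal versus DMSO baseline, bidirectional curve fitting.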

Read-out in assay [4]: Urokinase-type plasminogen activator receptor (uPAR), PLAUR (gene 5329)
The assay is described as follows: BSK_CASM3C_uPAR: BioMAP Diversity Plus: CASM3C Assay for Urokinase-type plasminogen activator receptor (uPAR) Biomarker Activity (AID 2283054).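 Also: cell-surface uPAR protein level quantified by ELISA.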 The note with it: primary human coronary artery smooth muscle cells; actives raise or lower the signal.

Read-out in assay [5]: Vascular cell adhesion molecule 1 (VCAM1), VCAM1 (gene 7412)
As to the kind of experiment: BSK_CASM3C_VCAM1: BioMAP Diversity Plus: CASM3C Assay for Vascular cell adhesion molecule 1 (VCAM1) Biomarker Activity (AID 2283055).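 Also: VCAM-1 protein level quantified by ELISA on the cells.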 The settings on record: primary human coronary artery smooth muscle cells; actives raise or lower the signal.

Read-out in assay [6]: Collagen III, COL3A1 (gene 1281)
As to the kind of experiment: BSK_hDFCGF_CollagenIII: BioMAP Diversity Plus: hDFCGF Assay for Collagen III Biomarker Activity (AID 2283056). The note with it: primary human foreskin fibroblasts; actives raise or lower the signal. A digest of the protocol:
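Human foreskin primary fibroblasts were exposed to test chemicals for 24 h, after which collagen III was quantified by ELISA. Activity was fitted bidirectionally against DMSO as negative control and baseline.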

Read-out in assay [7]: Epidermal growth factor receptor (EGFR), EGFR (gene 1956)
As to the kind of experiment: BSK_hDFCGF_EGFR: BioMAP Diversity Plus: hDFCGF Assay for Epidermal growth factor receptor (EGFR) Biomarker Activity (AID 2283057). The settings on record: primary human foreskin fibroblasts; actives raise or lower the signal. The method, boiled down:
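ELISA readout of EGFR on human dermal fibroblasts (primary foreskin cells), 24 h post-dosing; bidirectional curve fit vs DMSO baseline, gain or loss of signal scored.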

Read-out in assay [8]: Interleukin-8 (IL8), CXCL8 (gene 3576)
As to the kind of experiment: BSK_hDFCGF_IL8: BioMAP Diversity Plus: hDFCGF Assay for Interleukin-8 (IL8) Biomarker Activity (AID 2283058). The note with it: primary human foreskin fibroblasts; actives raise or lower the signal. A digest of the protocol:
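hDFCGF human dermal fibroblasts; 24 h chemical exposure; IL-8 by ELISA; bidirectional curve fit vs DMSO baseline; gain or loss of signal scored.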

A short description of assay [9]: BSK_hDFCGF_Proliferation: Cell Proliferation Assessment in the BioMAP Diversity Plus: hDFCGF Assay (AID 2283059).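 Also: curves fitted for both rise and fall of signal versus DMSO baseline.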 The note with it: primary human foreskin fibroblasts. The method, boiled down: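 Sub-confluent human foreskin fibroblast cultures receive test chemical […]. Relative cell number is quantified by sulforhodamine B staining (0.1%, after 10% TCA fixation) at 560 nm, with bidirectional fitting referenced to DMSO.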

Read-out in assay [10]: Macrophage colony-stimulating factor (MCSF), CSF1 (gene 1435)
The assay is described as follows: BSK_hDFCGF_MCSF: BioMAP Diversity Plus: hDFCGF Assay for Macrophage colony-stimulating factor (MCSF) Biomarker Activity (AID 2283060). The settings on record: primary human foreskin fibroblasts; actives raise or lower the signal. The method, boiled down: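 Human foreskin primary fibroblasts were treated with test chemical for 24 h, and M-CSF was then measured by ELISA. Data were fitted bidirectionally against DMSO as the negative control and activity baseline.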

Assay [11] in a line: BSK_hDFCGF_SRB: Viability Assessment in the BioMAP Diversity Plus: hDFCGF Assay (AID 2283061).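 Also: cells exposed to compound for 24 h before the read.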 The settings on record: primary human foreskin fibroblasts. The method, boiled down:
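Human foreskin primary fibroblasts were treated with compound and assessed 24 h after dosing. Total protein was measured by sulforhodamine B staining (0.1% SRB after 10% TCA fixation, 560 nm read) as a cytotoxicity marker, with bidirectional fitting against DMSO baseline.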

Read-out in assay [12]: TIMP metallopeptidase inhibitor 1 (TIMP1), TIMP1 (gene 7076)
As to the kind of experiment: BSK_hDFCGF_TIMP1: BioMAP Diversity Plus: hDFCGF Assay for TIMP metallopeptidase inhibitor 1 (TIMP1) Biomarker Activity (AID 2283062). The note with it: primary human foreskin fibroblasts; actives raise or lower the signal. The method, boiled down:
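Primary human foreskin fibroblasts in the hDFCGF system were dosed with compound for 24 h, then TIMP-1 was measured by ELISA. Activity was fitted bidirectionally relative to DMSO control; parallel SRB staining assessed cytotoxicity.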

Read-out in assay [13]: Monokine induced gamma interferon (MIG), CXCL9 (gene 4283)
As to the kind of experiment: BSK_hDFCGF_MIG: BioMAP Diversity Plus: hDFCGF Assay for Monokine induced gamma interferon (MIG) Biomarker Activity (AID 2283063). The note with it: primary human foreskin fibroblasts; actives raise or lower the signal. The method, boiled down:
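ELISA read-out of MIG from primary human dermal fibroblasts 24 h post-dosing. Gain or loss of signal fitted bidirectionally, DMSO as baseline.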

Read-out in assay [14]: Vascular cell adhesion molecule 1 (VCAM1), VCAM1 (gene 7412)
As to the kind of experiment: BSK_hDFCGF_VCAM1: BioMAP Diversity Plus: hDFCGF Assay for Vascular cell adhesion molecule 1 (VCAM1) Biomarker Activity (AID 2283065).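 As to AC50: VCAM-1 protein level quantified by ELISA after 24 h chemical exposure.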 The note with it: primary human foreskin fibroblasts; actives raise or lower the signal. A digest of the protocol:
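Primary human foreskin fibroblasts (hDFCGF system) were dosed with chemical and VCAM-1 was measured by ELISA 24 h later. Bidirectional curve fitting used DMSO as negative control and activity baseline.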

Read-out in assay [15]: Plasminogen activator inhibitor-1 (PAI1), SERPINE1 (gene 5054)
As to the kind of experiment: BSK_hDFCGF_PAI1: BioMAP Diversity Plus: hDFCGF Assay for Plasminogen activator inhibitor-1 (PAI1) Biomarker Activity (AID 2283066). The note with it: primary human foreskin fibroblasts; actives raise or lower the signal. The method, boiled down: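 ELISA readout of PAI-1 from primary human skin fibroblast cultures, 24 h after compound addition. Gain or loss of signal was fitted bidirectionally against DMSO baseline.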

Read-out in assay [16]: Intercellular Adhesion Molecule 1 (ICAM1), ICAM1 (gene 3383)
The assay is described as follows: BSK_KF3CT_ICAM1: BioMAP Diversity Plus: KF3CT Assay for Intercellular Adhesion Molecule 1 (ICAM1) Biomarker Activity (AID 2283067). The settings on record: primary human keratinocytes with fibroblasts; actives raise or lower the signal. The method, boiled down: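 Human keratinocyte plus foreskin fibroblast primary co-culture was exposed to chemical for 24 h. ICAM-1 was then quantified by ELISA, and the data were fit bidirectionally against DMSO as the negative control and baseline.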

Read-out in assay [17]: Interferon-gamma inducible Protein 10 (IP10), CXCL10 (gene 3627)
The assay is described as follows: BSK_KF3CT_IP10: BioMAP Diversity Plus: KF3CT Assay for Interferon-gamma inducible Protein 10 (IP10) Biomarker Activity (AID 2283068). The note with it: primary human keratinocytes with fibroblasts; actives raise or lower the signal. A digest of the protocol: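 ELISA read-out of IP-10 after 24 h chemical dosing of human skin primary co-culture (keratinocytes, foreskin fibroblasts). Gain or loss of signal relative to DMSO, bidirectional curve fit.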

Assay [18] can be described thus: BSK_KF3CT_SRB: Viability Assessment in the BioMAP Diversity Plus: KF3CT Assay (AID 2283069). The note with it: primary human keratinocytes with fibroblasts. A digest of the protocol:
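Cytotoxicity was gauged by SRB staining (0.1% SRB, 10% TCA fixation, 560 nm) of parallel cultures at 24 h. The cells were primary human skin keratinocytes co-cultured with fibroblasts, and activity was fitted in both directions against DMSO.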

Read-out in assay [19]: Interleukin-1 alpha (IL1a), IL1A (gene 3552)
The assay is described as follows: BSK_KF3CT_IL1a: BioMAP Diversity Plus: KF3CT Assay for Interleukin-1 alpha (IL1a) Biomarker Activity (AID 2283070). The note with it: primary human keratinocytes with fibroblasts; actives raise or lower the signal. A digest of the protocol: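 IL-1a was detected by ELISA 24 h after chemical treatment of a co-culture of human skin keratinocytes and foreskin fibroblasts. Gain or loss of signal was fitted against the DMSO baseline.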

Read-out in assay [20]: Matrix Metallopeptidase 1 (MMP1), MMP1 (gene 4312)
As to the kind of experiment: BSK_hDFCGF_MMP1: BioMAP Diversity Plus: hDFCGF Assay for Matrix Metallopeptidase 1 (MMP1) Biomarker Activity (AID 2283064). The note with it: primary human foreskin fibroblasts; actives raise or lower the signal. A digest of the protocol: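 MMP1 levels quantified by ELISA 24 h after dosing human dermal fibroblast cultures, with parallel SRB total-protein staining for overt cytotoxicity. Data fitted in both directions against DMSO baseline.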

SMILES strings stand for the structures. Calls of active or inactive are those of the source. The calls were made as follows: active = hit-call score of the fitted dose curve at least 0.9, where 1 is the maximum; inactive = score below 0.9.

As a reminder, the AC50 is the concentration at which the activity in the assay is half-maximal. As to `CC(Oc1cccc(Cl)c1)C(=O)O` (centres undefined), the outcome in [1], in assay [2], in [3], in assay [4], in [5] and in assay [6] was inactive. In addition, the outcome in [7], in assay [8], in assay [9], in assay [10], in assay [11] and in assay [12] was inactive. Moreover, the outcome in assay [13], in assay [14], in assay [15], in assay [16], in assay [17] and in assay [18] was inactive. In assay [19], the AC50 was 1.15 µM (active).

For the compound `Cc1nn(-c2cc(NS(C)(=O)=O)c(Cl)cc2Cl)c(=O)n1C(F)F`, the result in assay [1], in [2], in assay [3], in assay [4], in [5] and in assay [6] was inactive. Further, the result in assay [7], in [8], in assay [9], in [10], in [11] and in assay [13] was inactive. The result in assay [20], in assay [14], in assay [15], in assay [16], in assay [17] and in [18] was inactive. Moreover, in assay [19], the outcome was inactive.

Take `CCOP(=O)(SC(C)CC)N1CCSC1=O` (centres undefined): the result in assay [1], in assay [2], in [3], in assay [4], in assay [5] and in assay [6] was inactive. The outcome in assay [7], in assay [8], in assay [9], in assay [10], in assay [11] and in [13] was inactive. In addition, the result in assay [20], in [14], in [15], in assay [16], in [18] and in [19] was inactive. In addition, in [17], the AC50 was 0.704 µM (active).

As for `CCOC(=O)CC(SP(=O)(OC)OC)C(=O)OCC` (centres undefined), the result in [1], in assay [2], in [3], in [4], in assay [5] and in assay [6] was inactive. Also, the result in assay [7], in assay [8], in assay [9], in assay [10], in assay [11] and in assay [13] was inactive. The outcome in [20], in [15], in assay [16], in assay [17], in [18] and in assay [19] was inactive. For the same compound, the AC50 in assay [14] was 10.8 µM (active).

Take `CC[C@H](C)[C@H]1O[C@]2(C=C[C@@H]1C)C[C@@H]1C[C@@H](C/C=C(\C)[C@@H](O[C@H]3C[C@H](OC)[C@@H](O[C@H]4C[C@H](OC)[C@@H](NC)[C@H](C)O4)[C@H](C)O3)[C@@H](C)/C=C/C=C3\CO[C@@H]4[C@H](O)C(C)=C[C@@H](C(=O)O1)[C@]34O)O2`: the outcome in [1] and in [2] was inactive. Moreover, the AC50 in assay [3] was 4.28 µM (active); in assay [4], 12.3 µM (active); in assay [5], 12 µM (active); in assay [6], 5.53 µM (active); in assay [7] it was 11.7 µM (active); in assay [8], 6.99 µM (active). The AC50 in assay [9] was 1.43 µM (active); in assay [10] it was 2.85 µM (active); in assay [11] it was 3.85 µM (active); in assay [12], 4.4 µM (active); in assay [13], 5.27 µM (active); in [14], 4.8 µM (active). In addition, the concentration at half-maximal activity (AC50) in assay [15] was 2.08 µM (active); in assay [16], 9.03 µM (active); in [17], 8.17 µM (active); in assay [18] it was 6.31 µM (active); in assay [19], 5.84 µM (active).

Take `CN1COCN(Cc2cnc(Cl)s2)C1=N[N+](=O)[O-]`: the result in assay [1], in [2], in assay [3], in assay [4], in assay [5] and in [6] was inactive. For the same compound, the outcome in assay [7], in assay [9], in [10], in assay [11], in [12] and in assay [13] was inactive. For the same compound, the outcome in assay [20], in [14], in [15], in assay [16], in assay [17] and in assay [18] was inactive. In [19], the result was inactive.
